# TTR transcr act = activators of transthyretin transcription. activation, % at 16.7 µM. 92,000 compounds, 1.3% hits. AID 1117267. SH-SY5Y TTR promoter Gaussia luciferase, luminescence; 100% = recombinant luciferase protein wells;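 active = activation above the mean of all tested compounds plus 3 SD, cut at about 9.5% in these data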;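 also: cells exposed to compounds for one day before reading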
# HuH7 TTR inh = decreases TTR transcription in HuH7 cells in activator counter-screen. shares compounds with TTR transcr act. HuH7 TTR promoter-Gaussia luciferase reporter, luminescence. inhibition, % at 16.7 µM. 1,100 compounds, 4% hits. AID 1117279;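 active = average inhibition above the solvent-only control wells' mean plus 3 SD, cut at about 15% in these data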;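 also: inhibitors lower well luminescence so higher value means more inhibition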
# TTR up confirm = human TTR transcription activation, confirmation; shares compounds with TTR transcr act; SHSY5Y TTR promoter Gaussia luciferase, luminescence; 100% = purified Lucia enzyme wells, no cells; activation, % at 16.7 µM; 1,100 tested, under 10 active; AID 1117280;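 active = mean activation above a set limit taken from the earlier primary screen, cut at about 11% in these data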
# A number is an active result; . = inactive. The sample as a whole holds a higher share of hits than the screen did.
SMILES,TTR transcr act,others
COc1ccc(/C=C(\C#N)C(=O)OCCNC(=O)c2ccncc2)cc1,.,
CC(C)(C)NC(=O)NC(=O)CSc1nnc2ccccn12,.,
CCCC(=O)C1=C(O)C(C(=O)OC)C(C)(C)CC1=NCCc1ccc(OC)c(OC)c1 (stereo not drawn),.,
O=C(CNC(=O)c1ccco1)OCc1ccccc1Cl,10.7,HuH7 TTR inh=.;TTR up confirm=.
Cc1ccccc1OCC(=O)OCC(=O)N1CCc2ccccc21,.,
O=C(CCl)NNC(=O)c1c(O)c2ccccc2[nH]c1=O,.,
Cc1ccccc1NC(=O)c1ccccn1,.,
CCN(CC(=O)Nc1ccccc1C(F)(F)F)C(=O)C1CCC1,.,
COc1ccccc1CNC(=O)CCCn1nc(C)c2c(C)n(-c3ccc(C)cc3)nc2c1=O,.,
COc1ccc2oc(=O)c(C(=O)NCc3ccco3)cc2c1,.,
Cc1cc2oc(C(=O)N(Cc3ccc(N(C)C)cc3)CC3CCCO3)c(C)c2cc1C (stereo not drawn),51,HuH7 TTR inh=.;TTR up confirm=.
CCOC(=O)C1(Cc2ccc(OC)cc2)CCN(C(=O)C2CCCO2)CC1 (stereo not drawn),.,
O=C(O)COc1ccc(C(=O)c2ccccc2)cc1,.,
COC(=O)c1ccc(CSc2nc3ccccc3s2)o1,.,
O=C(CCc1ccccc1)N1CCCC1,11,HuH7 TTR inh=.;TTR up confirm=.
COc1ccc(Nc2nc3[nH]c(=O)cc(O)c3s2)cc1,.,
COc1ccc(-n2cnnc2SCC(=O)NCc2cccs2)cc1,.,
O=C(Nc1ccccc1)N(CCCN1CCOCC1)Cc1cc2cc3c(cc2[nH]c1=O)OCCO3,.,
Cc1cnc(NC(=O)CSc2nnc(-c3ccccc3)o2)s1,.,
O=C1[C@H]2[C@@H](/C=C/c3ccccc3)N3C(=O)CN(CCO)C(=O)[C@@]3(Cc3ccccc3)[C@H]2C(=O)N1c1ccccc1,.,
Cc1ccc(N(C(=O)c2snc(C(N)=O)c2N)C(C(=O)NC2CCCC2)c2ccco2)cc1 (stereo not drawn),.,
CC[C@]12c3[nH]c4cc(-c5ccco5)ccc4c3CCN1C(=O)[C@@H](CC(=O)NCCC1=CCCCC1)C[C@@H]2C(=O)N1CCN(C(=O)C2CC2)CC1,.,
COc1ccc(-n2c(=S)[nH]c(=O)c3cccnc32)cc1,.,
COc1cccc(OCc2cc(C(=O)N3CCN(c4ccccc4O)CC3)no2)c1,11,HuH7 TTR inh=.;TTR up confirm=.
Cc1ccc(Cn2nc(C)c(NC(=O)c3cc(C)no3)c2C)cc1,.,
SMILES,TTR transcr act,others
CCN1CCN(C(=O)C2CCN(C(=O)Nc3ccccc3)CC2)CC1,.,
COc1cccc(NC(=O)c2ccc3nc(C)sc3c2)c1,.,
O=C(Nc1ccc(-c2cnco2)cc1)c1ccccc1,14,HuH7 TTR inh=.;TTR up confirm=.
Cc1cc(C)cc([C@H]2C[C@]34CN(Cc5ccccc5)S(=O)(=O)[C@H]3C[C@H]2O4)c1,.,
Oc1ccc(C(=S)N2CCCCC2)cc1,10,HuH7 TTR inh=.;TTR up confirm=.
O=C(COC(=O)c1cccnc1Cl)Nc1cccc(S(=O)(=O)N2CCOCC2)c1,.,
CN(C)CC(C)(C)NS(=O)(=O)c1ccc(Cl)cc1,.,
Cc1noc(NS(=O)(=O)c2ccc(NC(=O)c3ccc(F)cc3)cc2)c1C,.,
CCOC(=O)C(=CNCC(=O)OC)C(=O)OCC,.,
CC(C)c1ccccc1NC(=O)C1CCCN(C(=O)c2ccc(Cl)cc2)C1 (stereo not drawn),.,
O=C(COC(=O)Cc1n[nH]c(=O)c2ccccc12)NNC(=O)c1ccccc1,.,
CCCc1nnc(-c2ccc(OC)cc2)o1,12,HuH7 TTR inh=.;TTR up confirm=.
CCCn1c(C(O)c2ccc(OC)cc2)nc2ccccc21 (stereo not drawn),9.8,HuH7 TTR inh=.;TTR up confirm=.
CCCCC(c1nnnn1C1CCCC1)N1CCN(C2CCCC2)CC1 (stereo not drawn),17.0,HuH7 TTR inh=.;TTR up confirm=.
O=C1C2C3C=CC(C3)C2C(=O)N1c1nccs1 (stereo not drawn),15,HuH7 TTR inh=.;TTR up confirm=.
CC[C@H](C)[C@@H]1NC(=O)c2cc([N+](=O)[O-])cc(I)c2SC[C@@H](C(N)=O)NC(=O)[C@H](CCCCN)NC1=O,.,
OCCOCCn1c(C2CCCN2c2nc(-c3ccc(F)cc3)cs2)nc2cc(C(F)(F)F)ccc21 (stereo not drawn),.,
Cc1nc(N2CCN(C(=O)c3ccco3)CC2)c2c3c(sc2n1)CC(C)CC3 (stereo not drawn),.,
Cc1cccc(CN2C[C@]34C=C[C@@H](C[C@@H]3S2(=O)=O)O4)c1,.,
COC(=O)C1=C(N)Oc2cc(C)n(Cc3cccnc3)c(=O)c2C1c1ccc(OC)c(OC)c1 (stereo not drawn),18,HuH7 TTR inh=.;TTR up confirm=.
O=S(=O)(Cc1cc(-c2ccc(Cl)cc2)no1)c1ccccc1,12.2,HuH7 TTR inh=.;TTR up confirm=.
O=S1(=O)CCOC[C@H](Cc2ccccc2)N1Cc1cccc(F)c1,.,
CCN(CC)S(=O)(=O)c1cc(NS(=O)(=O)c2cccc(Cl)c2Cl)ccc1C,.,
CCC(C)(C)NC(=O)C(c1cccs1)N(C(=O)c1ccn[nH]1)c1cccc(OC)c1 (stereo not drawn),.,
